Only some compounds are listed: those with a hit (about 10% of all), similar ones and a draw of the others.
JMJD2A Tudor – qHTS Assay for Inhibitors of JMJD2A-Tudor Domain; Lysine-specific demethylase 4A (Homo sapiens), O75164; AlphaScreen JMJD2A-Tudor / H3K4me3 peptide binding; Potency, µM (titrated, usually from 114 µM), usual class: inhibitors; 390,000 compounds, 4.4% hits; AID 504339, 2011; also: nearly all actives have a fitted effect of over 50% in size
BAZ2B block – qHTS Assay for Inhibitors of BAZ2B; Potency, µM (top dose mostly 114 µM), actives largely listed as inhibitors; Bromodomain adjacent to zinc finger domain protein 2B (Homo sapiens), Q9UIF8; AlphaScreen BAZ2B-H3K14Ac peptide displacement; 360,000 compounds, 4.4% hits; AID 504333, 2011; also: nearly all actives have a fitted effect of over 60% in size
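Multi-concentration screen (max 110 uM) measuring displacement of acetylated histone H3 peptide from BAZ2B by AlphaScreen, using 50 nM protein, 50 nM peptide and 10 ug/mL streptavidin donor plus Ni-chelate acceptor beads.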
CtBP-E1A blk – qHTS Assay for Inhibitors of the CtBP/E1A Interaction | AlphaScreen GST-E1A/His-CtBP binding, 1536-well; active compounds read low | activity change, % (concentration not given with the values) | 340,000 compounds, 0.49% hits; in the data active = activity change below about -65%; inconclusive = mostly about -30% to -63%
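Homogeneous bead-based format: GST-tagged E1A captured on glutathione donor beads, His-tagged CtBP on nickel acceptor beads; compounds precede bead addition by 2 h at 37 °C.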
HP1b binding inh – HTS for Inhibitors of HP1-beta Chromodomain Interactions with Methylated Histone Tails; Chromobox protein homolog 1 (Homo sapiens), P83916; AlphaScreen HP1-beta / biotin-H3K9me3 peptide binding; Potency, µM (highest dose often 114 µM), usual class: inhibitors; 390,000 compounds, 0.56% hits; AID 540317, 2011; also: nearly all actives have a fitted effect of over 70% in size
Target sequence (P83916 whole entry, looked up): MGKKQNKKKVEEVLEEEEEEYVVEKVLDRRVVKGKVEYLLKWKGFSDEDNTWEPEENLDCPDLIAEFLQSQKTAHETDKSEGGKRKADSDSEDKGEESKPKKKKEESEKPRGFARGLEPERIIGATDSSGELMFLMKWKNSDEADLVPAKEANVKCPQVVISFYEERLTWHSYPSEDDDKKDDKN
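Compound inhibition of the preformed complex between 50 nM HP1-beta and 50 nM biotinylated H3K9me3 peptide was read by AlphaScreen. Buffer was PBS pH 7.4 with 0.01% Tween-20. Incubations ran 30 min at room temperature, with 10 ug/mL donor/acceptor beads.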
Six1-Eya2 inh – qHTS Assay for Inhibitors of the Six1/Eya2 Interaction | Homeobox protein SIX1 (Homo sapiens) + Protein phosphatase EYA2 (Homo sapiens), … | AlphaScreen GST-Six1/His-Eya2 binding, biochemical; active compounds read low | activity change, % (concentration not given with the values) | 360,000 compounds, 0.56% hits | AID 651725, 2012; in the data active = activity change below about -65%; inconclusive = mostly about -30% to -63%
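Six1/Eya2 binding was read as AlphaScreen signal after compounds were pinned into GST-Six1 plus His-tagged Eya2 (5X stock 250/500 nM) in pH 8.0 Tris/NaCl/TCEP buffer, beads added, then incubated 1 h, 37 C, dark.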
G9a block – qHTS Assay for Inhibitors of Histone Lysine Methyltransferase G9a; Histone-lysine N-methyltransferase EHMT2 (Homo sapiens), Q96KQ7; G9a H3K9 monomethylation, AlphaScreen, 2 h; Potency, µM (series often up to 102 µM), usual class: inhibitors; 350,000 compounds, 8.8% hits; AID 504332, 2011; also: nearly all actives have a fitted effect of over 75% in size
Target sequence (Q96KQ7 913-1193 limits assumed): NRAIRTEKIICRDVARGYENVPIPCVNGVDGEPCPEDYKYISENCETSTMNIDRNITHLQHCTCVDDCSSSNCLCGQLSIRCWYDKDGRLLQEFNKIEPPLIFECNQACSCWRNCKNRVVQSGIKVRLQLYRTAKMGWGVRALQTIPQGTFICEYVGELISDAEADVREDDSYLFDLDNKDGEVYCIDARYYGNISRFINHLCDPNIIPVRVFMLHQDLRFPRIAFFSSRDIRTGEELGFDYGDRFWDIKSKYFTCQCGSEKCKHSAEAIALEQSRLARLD
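Compounds were preincubated with 20 nM G9a for 15 min, after which biotinylated H3K9 peptide (500 nM) and SAM (20 uM) started a 2 h room-temperature reaction. Monomethylated product was quantified by antibody-based AlphaScreen chemiluminescence.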
Numbers stand for hits; – = inactive; ? = inconclusive; · = not tested or not shown; [ ] = dose if it differs, or a comment. Unless noted, calls follow the shape of the dose curve; as a rule, active = well fitted inhibition curve with a large enough effect; inconclusive = small, poorly fitted or top-dose-only effect; inactive = no such curve, though single readings can be large or run the other way.

SMILES	JMJD2A Tudor	BAZ2B block	CtBP-E1A blk	HP1b binding inh	Six1-Eya2 inh	G9a block
CN1C2Cc3c(n(C)c4ccccc34)C1CC=C2CO (stereo not given)	–	–	–	–	–	–[0.501 µM]
Cn1cc(Br)c(C(=O)Nc2sc3c(c2C(N)=O)CCC3)n1	–	–	-78.8	–	-71.5	?
O=C(O)CN1CCCC1=Nc1ccccc1	–	89µM	–	–	–	?
Cc1ccc(NC(=O)CSCC(=O)Nc2cccc(S(=O)(=O)N3CCCCCC3)c2)cc1	–	–	·	–	–	–[12.7 µM]
N#Cc1nc(NCCO)nc(Nc2ccccc2)n1	–	·	·	·	·	·
COc1ccccc1CNC(=O)c1cn(C)c2ccc(S(=O)(=O)N(C)C3CCCCC3)cc2c1=O	–	·	·	–	·	–
CCOC(=O)c1c(NC(=O)c2cccs2)sc2c1CCN(C(=O)OCC)C2	–	–	–	–	–	–
CCN(CC)CCN(C(=O)c1ccc(S(=O)(=O)N2CCCCC2)cc1)c1nc2cc3c(cc2s1)OCO3	?	?	–	–	–	50µM
O=C(/C=C/c1ccccc1)NCCO	·	·	·	·	·	–[12.7 µM]
COCCn1c(C)cc(C(=O)COc2cccnc2[N+](=O)[O-])c1C	–	–	–	–	–	?
N#Cc1c(-c2cccc(Br)c2)cc(-c2ccco2)[nH]c1=O	?	44.7µM	–	–	–	11.2µM
Cc1cccc(-n2c(-c3ccncc3)n[nH]c2=S)c1	28µM	–	–	–	–	1.3µM
COc1ccc(OC)c(C2CC(=O)N3CN(c4ccccc4F)CSC3=C2C#N)c1 (stereo not given)	22µM	22µM	–	14µM	–	2.2µM
Cc1cc(C)c2c(=O)cc(C(=O)Nc3sc4c(c3C(=O)NCC3CCCO3)CCCC4)oc2c1 (stereo not given)	–	–	·	–	·	–
N#Cc1cnc(SCCc2ccccc2)nc1N	–	–	–	–	–	?
COc1ccc(C(=O)NCC(c2cccnc2)N2CCc3ccccc32)cc1OC (stereo not given)	–	–	·	–	·	–
CCc1ccc(NC(=O)CN(C(=O)N2CCN(CC)CC2)S(=O)(=O)c2ccc(C)cc2)cc1	–	–	–	–	–	–
CCS(=O)(=O)N1CCN(Cc2ccncc2)CC1	3.55µM	35.5µM	–	50.1µM	–	14.1µM
COc1ccccc1OCc1ccc(C(=O)N/N=C/c2ccco2)cc1	–	–	–	–	–	–
CCOC(=O)c1cc(S(=O)(=O)NCc2ccc(Cl)cc2)[nH]n1	–	?	·	–	·	7.9µM
CC(NC(=O)c1ccccc1F)C12CC3CC(CC(C3)C1)C2 (stereo not given)	–	–	–	–	–	–[2.33 µM]
Cc1ccc(S(=O)(=O)C(CNC(=O)C(=O)NCc2ccccc2C)c2cccs2)cc1 (stereo not given)	–	–	·	–	·	–
COc1cc2c(cc1OC)-c1cc(NC3CC3)nc(=O)n1CC2	–	–	?	–	?	–[2.33 µM]
O=C(NCc1ccco1)c1nn2c(C(F)(F)F)cc(-c3cccs3)nc2c1Br	–	?	–	–	–	50.1µM
COc1cc(C2C(C(C)=O)=C(O)C(=O)N2CCN(C)C)ccc1O (stereo not given)	–	–	–	–	–	–
SMILES	JMJD2A Tudor	BAZ2B block	CtBP-E1A blk	HP1b binding inh	Six1-Eya2 inh	G9a block
C#CCOCCOCCOCCNc1nc(N2CCN(C(=O)CCCCCCCCCCNC(=O)[C@H](CO)n3cc(CCCCCN)nn3)CC2)nc(N2CCN(C(=O)CCCCCCCCCCNC(=O)[C@H](CCCN=C(N)N)n3cc(C[C@@H](C)CC)nn3)CC2)n1	·	50µM	·	·	·	–[2.33 µM]
CCC(c1nnnn1C1CCCCC1)N(Cc1ccco1)Cc1cc2ccc(OC)cc2[nH]c1=O (stereo not given)	–	–	–	–	–	–[12.7 µM]
CC(OCCN1CCCC1)(c1ccc(F)cc1)c1ccc(F)cc1	89µM	–	–	–	–	–
CCN(CC)C(=O)Cn1cnc2ccccc2c1=O	–	–	–	–	–	20µM
COC(=O)[C@]1(C)N[C@H](c2ccc(-c3ccc(OC)cc3)cc2)[C@@H]2C(=O)N(C)C(=O)[C@@H]21	–	·	–	–	–	·
CCOC(=O)c1c(CSc2ccc(C)cc2)n(C)c2cc(Br)c(O)c(CN(C)C)c12	32µM	45µM	?	?	?	8.9µM
